Reference: PubChem BioAssay (Tox21)
Results filed as inconclusive are left out. Entries that show only a call come without a potency. The source made the active and inactive calls. The call rests on the fitted dose curve; in most records, active means well fitted cell-killing curve with a large enough effect in the repeat runs; inconclusive means weak or mixed curves; inactive means no such curve, though single readings can be large or run the other way.

Assay: qHTS assay to identify small molecule antagonists of the androgen receptor (AR) signaling pathway - cell viability counter screen (AID 743033; further: nearly all actives have a fitted effect of over 45% in size)
Conditions: AR-bla HEK293 viability, CellTiter-Glo luminescence, 16 h; series mostly up to 58.5 µM
Description: National Center for Advancing Translational Sciences [NCATS]
NIH Chemical Genomics Center [NCGC]
U.S. Environmental Protection Agency [EPA]
National Institutes of Environmental Health Sciences [NIEHS]
National Toxicology Program [NTP]
U.S. Food and Drug Administration [FDA]
Androgen receptor (AR), a nuclear hormone receptor, plays a critical role in AR-dependent prostate cancer and other androgen related diseases. Endocrine disrupting chemicals (EDCs) and their interactions with steroid hormone receptors like AR may cause disruption of normal endocrine function as well as interfere with metabolic homeostasis, reproduction, developmental and behavioral functions. To identify the compounds that inhibit AR signaling, GeneBLAzer AR-UAS-bla-GripTite cell line (Invitrogen, Carlsbad, CA, USA) containing a beta-lactamase reporter gene under control of an Upstream Activator Sequence (UAS) stably integrated into HEK293 cells was used to screen the Tox21 10K compound library. The cytotoxicity of the Tox21 compound library against the AR-bla cell line was tested in parallel by measuring the cell viability using CellTiter-Glo assay in the same wells.
Tox21 Assay Protocol Summary:
AR-bla cells were dispensed at 2,000 cells/5 uL of assay medium per well into black wall/clear-bottom 1536-well plates using a Multidrop Combi (ThermoFisher Scientific, Waltham, MA) dispenser. After the assay plates were incubated at a 37C and 5% CO2 for 4 hr, 23 nL of compounds dissolved in DMSO, positive controls or DMSO only was transferred to the assay plate by a Pintool station (Kalypsys, San Diego, CA), followed by addition of 1 uL of agonist (R1881) in culture medium using a Bioraptr Flying Reagent Dispenser (FRD) workstation (Beckman Coulter, Indianapolis, IN, USA). The plates were incubated at a 37C and 5% CO2 for 16 h. After 1 uL of LiveBLAzerTM B/G FRET substrate was added using a Bioraptr FRD, the plates were incubated at room temperature for 2 h and fluorescence intensity was measured by an Envision plate reader (PerkinElmer, Shelton, CT). For cell viability readout that measures cytotoxicity, 4 ul/well of CellTiter-Glo reagent was added into the assay plates using a Bioraptr FRD. After 30 min incubation at room temperature, the luminescence intensity in the plates was measured using a ViewLux (PerkinElmer) plate reader.

Compound	Potency
CC1CCc2cc(F)cc3c(=O)c(C(=O)O)cn1c23 (stereo not given)	inactive
NCCCOCCOCCOCCCN	inactive
CC(C)NCC(O)c1cc(O)cc(O)c1 (stereo not given)	inactive
CCN(CC)CCOc1ccc2c(c1)C(=O)c1cc(OCCN(CC)CC)ccc1-2	inactive
Cc1cccc(Oc2ccccc2)c1	inactive
CCCCOC(=O)/C=C\C(=O)OCCCC	inactive
CCCCCC(CO)CCC (stereo not given)	inactive
S=C(S)NCCNC(=S)S	inactive
Cc1cccc(OCCOc2cccc(C)c2)c1	inactive
O=C1CCCCCO1	inactive
O=C(O)/C=C/c1cnc[nH]1	inactive
CCN(CCO)CCCC(C)Nc1ccnc2cc(Cl)ccc12 (stereo not given)	inactive
C#CCOC(=O)[C@@H](C)Oc1ccc(Oc2ncc(Cl)cc2F)cc1	inactive
CCCCCCCCCCCCC(=O)O	inactive
CCN(CC)CCOC(=O)C1(c2ccccc2)CCCC1	inactive
CC(=O)Nc1ccc(/C=N/NC(N)=S)cc1	inactive
CC(C)(C)C1CCCCC1O (stereo not given)	inactive
COCCO	inactive
C[C@H](CCC(=O)O)[C@H]1CC[C@H]2[C@@H]3[C@H](O)C[C@@H]4C[C@H](O)CC[C@]4(C)[C@H]3CC[C@]12C	inactive
OCC1CC2CC1C1CCC(CO)C21 (stereo not given)	inactive

Compound	Potency
Cn1c(NCCN(CCO)CCCc2ccc([N+](=O)[O-])cc2)cc(=O)n(C)c1=O	inactive
C=CCCCCCC	inactive
O=C(O)c1cccc(N(Cc2cccnc2)c2ccc(OC(F)F)c(OC(F)F)c2)c1	inactive
CCCC(C)C	inactive
CC(C)c1cccc(C(C)C)c1NC(=O)NS(=O)(=O)c1cc(C(C)(C)O)co1	inactive
O=C(c1ccc(O)cc1)c1ccc(O)cc1	inactive
CCCCCCCCCCCCCCC1CO1 (stereo not given)	inactive
C1=Cc2ccccc2C1	inactive
CC[C@H](C)[C@H](N)C(=O)O	inactive
Oc1ccc(Sc2ccc(O)cc2)cc1	inactive
CC(C)(C)c1ccc(OCC2CO2)cc1 (stereo not given)	inactive
Nc1nc(CC(=O)O)cs1	inactive
O=[N+]([O-])c1cccc(Cl)c1Cl	inactive
CCCCCCCCCC=O	inactive
c1ccc(OCc2ccc(CCCN3CCOCC3)cc2)cc1	inactive
CC[C@H](C)[C@@H](C(=O)O)n1sc2ccccc2c1=O	inactive
CC(=O)NCCCS(=O)(=O)O	inactive
CC(C)(C)C(=O)OCOP(=O)(COCCn1cnc2c(N)ncnc21)OCOC(=O)C(C)(C)C	inactive
CC(=O)OC/C=C/c1ccccc1	inactive
CCCC[C@H]1CN(CC2CCOCC2)C(=O)OC12CCN(C1(C)CCN(C(=O)c3c(C)ncnc3C)CC1)CC2	inactive
